Jurkat NFkB inh – inhibitors of induced NF-kB luciferase reporter, primary screen, TCR NF-kB activation inhibitor project, cell-based, luminescence, uHTS. inhibition, % at 4 µM. AID 435003, 2010. Jurkat, PMA/ionomycin-induced NF-kB luciferase reporter. actives 0.53% (n = 330,000); in the data active = inhibition above about 50%
Mdm2-MdmX inh – inhibitors of human Mdm2-MdmX association, primary screen, cell-based, luminescence, split luciferase, SaOS-2, uHTS; Protein Mdm4 (Homo sapiens) + E3 ubiquitin-protein ligase Mdm2 (Homo sapiens), …; actives 3% (n = 330,000); SaOS-2 split-luciferase Mdm2/MdmX complementation; inhibition, % at 8 µM;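 active = inhibition of at least 50% at 8 µM in the primary screen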
Gli-Sufu block – Gli-Sufu pathway antagonists, primary screen, luciferase luminescence, Sufu-KO-LIGHT cells, uHTS. Sufu-KO-LIGHT fibroblasts, Gli luciferase reporter luminescence. inhibition, % at 5 µM. actives 0.74% (n = 340,000);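 active = inhibition above about 55%, limit read from the data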;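 also: 0% = DMSO-treated cells and 100% = wells with medium but no cells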
697 NFkB inh – inhibitors of PMA/ionomycin-induced NF-kB reporter, 697 cells, primary screen, B-cell NF-kB inhibitor project, cell-based, luminescence, uHTS; 697 B-cell NF-kB luciferase reporter, 16 h; AID 435022, 2010; actives 0.33% (n = 330,000); inhibition, % at 4 µM; in the data active = inhibition above about 35%
Beta apoptosis – inhibitors of cytokine-induced beta cell apoptosis, primary screen, luminescence | protection from apoptosis, % (no concentration beside the values) | AID 435005, 2010 | INS-1E cytokine-induced death, ATP luminescence, 48 h; percent of positive-control rescue, neutral wells zero | actives 0.8% (n = 300,000);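 active = Every replicate reaches about 75%, or at least half do and their mean reaches it too, limit read from the data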;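 also: 0% = cytokine-treated negative control wells and 100% = positive control rescue; higher means more ATP so stronger rescue from cytokine killing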
Mdm2-MdmX conf – Mdm2-MdmX complex disruptors, retested hits, confirmation, luminescence, single concentration; Mdm2-MdmX binding, luminescent assay; inhibition, % at 8 µM; shares compounds with Mdm2-MdmX inh; actives 55% (n = 10,000); in the data active = inhibition above about 40%
Full FLuc ctr – full-length luciferase signal inhibition, confirmation, counter-screen for Mdm2/MdmX interaction inhibitor project, cell-based, single concentration, SaOS-2; shares compounds with Mdm2-MdmX inh; inhibition, % at 8 µM; actives 77% (n = 6,200); SaOS-2 full-length luciferase counterscreen, luminescence; AID 504607, 2011;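 active = mean inhibition at 8 µM reaching about 37%, which flags the compound as non-specific, limit read from the data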;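 also: p53-null SaOS-2 cells with luciferase driven by a doxycycline-inducible promoter; compound on cells about two nights before reading with doxycycline added after day one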
Starred values were filed as active, the others as inactive; / = not tested or not shown. Sampled rows, rich in hits. Any-hit rate of the full collection: about 4%.

SMILES	Jurkat NFkB inh	Mdm2-MdmX inh	Gli-Sufu block	697 NFkB inh	Beta apoptosis	Mdm2-MdmX conf	others
Cc1ccc(NS(=O)(=O)c2cccc(C(=O)O)c2)cc1S(=O)(=O)N1CCOCC1	0	9	-8	15	-2	/
COc1ccc(-c2oc3ccccc3c(=O)c2OC(C)=O)cc1	-41	73*	-4	4	3	83*	Full FLuc ctr=51*
O=C(COC(=O)CCc1nc2ccccc2c(=O)[nH]1)Nc1ccc2c(c1)OCO2	4	-5	-20	13	0	/
O=C(Nc1cccc(Cl)c1)Nc1csc([N+](=O)[O-])c1	28	90*	-13	14	126*	87*	Full FLuc ctr=39*
CCc1cc2c3c(c1)C1(C(=O)N3C(C)(C)C=C2C)C(C#N)=C(N)Oc2[nH]c(=O)[nH]c(=O)c21 (centres undefined)	22	57*	0	5	9	41*	Full FLuc ctr=81*
NC(=O)[C@H]1CC2(CC(c3cccc(NC(=O)COc4ccc(Cl)cc4)c3)=NO2)CN1C(=O)C(c1ccccc1)c1ccccc1 (some centres undefined)	6	60*	0	-19	22	14
COc1cc(-c2nnc3n2N=C(c2ccccc2)CS3)cc(OC)c1OC	44	74*	28	-28	21	69*	Full FLuc ctr=57*
CCOc1cccc(C(=O)Nc2cccc(-c3nnc(-c4ccc(C)cc4)o3)c2)c1	15	84*	-17	-24	13	8
C#CCN1C=CC(=O)[C@@H](O)[C@H]1c1ccccc1Br	/	/	1	/	/	/
CCC(C)Sc1ccc(-c2nc3cnccn3c2NC2CCCCC2)cc1 (centres undefined)	-24	15	-2	-24	15	/
COc1ccc2c(c1)c(C(=O)CN1CCc3ccccc3C1)c(C)n2C	0	18	5	-6	-2	/
Cc1cc(-c2onc(C)c2C(=O)Nc2ccc(C(F)(F)F)cc2)no1	9	23	1	-4	1	/
Cc1ccccc1/C=N/Nc1nc2ccccc2[nH]1	-50	-1	-18	-24	/	/
Cc1ccc(CSCc2nc3ccccc3[nH]2)cc1	/	/	-18	/	/	/
CCOc1cc(C(=O)OCc2ccc([N+](=O)[O-])cc2)ccc1OCC(=O)N1CCOCC1	13	16	-3	16	/	/
COCCCNC(=S)Nc1cc2oc3ccccc3c2cc1OC	37	55*	10	-18	-3	41*	Full FLuc ctr=90*
CC(=NNC(=O)c1ccncc1)c1ccccc1Cl	/	/	8	/	/	/
CCOC(=O)C1CCCN(C(=O)c2ccc3nc(-c4cccc(OC)c4)oc3c2)C1 (centres undefined)	13	53*	-32	-12	3	79*	Full FLuc ctr=113*
COc1ccc(C23CC4CC(CC(C4)C2)C3)cc1C(=O)NCCN(C)C	-14	62*	25	6	20	23
Cc1ccc(Cn2c(=O)n(C)c(=O)c3sccc32)cc1	-1	30	22	-12	-5	/
COc1ccc2nc3cc(Cl)ccc3c(Nc3ccc(O)c(CN4CCN(C)CC4)c3)c2c1	/	/	16	/	/	/
CC1=CC(=O)C=C(C)C1=NOc1ccccc1[N+](=O)[O-]	4	72*	24	-30	0	14
CC(=NNC(=S)N1CCCCC1)c1cccc(C)n1	/	/	12	/	/	/
CCc1cc2c(N=Nc3c(O)[nH]c4ccccc34)ncnc2s1	-5	2	27	-3	2	/
COC(=O)c1[nH]c2ccc(C)cc2c1NC(=O)C(C)N1CCN(C2CCCCC2)CC1 (centres undefined)	-13	53*	-1	-3	-5	31
SMILES	Jurkat NFkB inh	Mdm2-MdmX inh	Gli-Sufu block	697 NFkB inh	Beta apoptosis	Mdm2-MdmX conf	others
CCCn1c(SCC(=O)N2CCCC(C)C2)nnc1-c1ccccn1 (centres undefined)	11	15	-2	4	-12	/
C[C@]12CC[C@@H]3c4ccc(OC(=O)c5ccccc5)cc4CC[C@H]3[C@@H]1CC[C@@H]2O	15	41	-12	8	3	/
COc1ccc(C(=O)C(CN2CCCC2)c2ccccc2)cc1 (centres undefined)	11	99*	18	-67	-46	64*	Full FLuc ctr=28
CCCCC1CCC(C(=O)N(CC(C)C)c2c(N)n(Cc3ccccc3)c(=O)[nH]c2=O)CC1 (centres undefined)	15	97*	8	8	85*	29
CCOc1cc(Br)c(Br)c(C=Nc2ccc(NC(C)=O)cc2)c1O	9	68*	-4	11	-3	76*	Full FLuc ctr=33
CC(C)Cc1ccc(CN2CCCC(NC(=O)c3cnc4ccccn4c3=O)C2)cc1 (centres undefined)	43	60*	46	-40	-7	20
CC(=O)NC1C(=O)N(Cc2ccccc2)c2ccc(Br)cc21 (centres undefined)	-4	75*	0	22	-1	42*	Full FLuc ctr=49*
O=C(COC(=O)Cc1ccccc1[N+](=O)[O-])NCC1CCCCC1	6	13	1	8	-13	/
CCOC(=O)C1(Cc2ccccc2C(F)(F)F)CCN(C2CCN(C(C)C)CC2)CC1	-3	73*	24	-1	9	59*	Full FLuc ctr=54*
Cc1csc(CNc2ncnc3ccc(-c4ccc5c(c4)OCCO5)cc23)c1	4	30	-12	-4	4	/
CCOC(=O)C1=C(c2ccccc2)NC(=O)NC1c1ccc(O)c(Cl)c1 (centres undefined)	-5	94*	-13	-3	/	56*	Full FLuc ctr=30
COc1ccc(CCn2c(C)cc(C(=O)CSc3nnnn3-c3ccccc3)c2C)cc1	5	28	9	23	1	/
Cc1ccc(NC2c3ncccc3C(=O)N2Cc2cccs2)cc1 (centres undefined)	-18	13	-6	-7	-4	/
COc1ccc(-n2nc(C(=O)NCc3ccco3)c3c4ccccc4n(C)c3c2=O)cc1Cl	-23	57*	-15	-18	5	1
CC(=O)Nc1ccc(Nc2cc(C)nc3c(-c4ccc(Cl)cc4)c(C)nn23)cc1	-5	31	-3	2	/	/
CNC(=O)c1c(NC(=O)c2cc(-c3cc(C)c(C)cc3O)n[nH]2)sc2c1CCCC2	-2	50*	6	6	9	-3

Screens from PubChem BioAssay.
